Assay outcomes (PubChem BioAssay)
Rows were chosen to be rich in hits. Some 3.4% of all compounds tested hit in one or more screens of this group.
FBW7 act – activators of human E3 ligase FBW7 | normalized activity (activation), % at 26.1 µM | actives 0.13% (n = 650,000) | Q969H0 | AlphaScreen FBW7–phospho-cyclin E peptide binding, activator screen; in the data active = normalized activity above about 1.9%;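 note: purified mutant Fbw7 with reduced substrate affinity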
Target sequence (Q969H0 whole entry, looked up): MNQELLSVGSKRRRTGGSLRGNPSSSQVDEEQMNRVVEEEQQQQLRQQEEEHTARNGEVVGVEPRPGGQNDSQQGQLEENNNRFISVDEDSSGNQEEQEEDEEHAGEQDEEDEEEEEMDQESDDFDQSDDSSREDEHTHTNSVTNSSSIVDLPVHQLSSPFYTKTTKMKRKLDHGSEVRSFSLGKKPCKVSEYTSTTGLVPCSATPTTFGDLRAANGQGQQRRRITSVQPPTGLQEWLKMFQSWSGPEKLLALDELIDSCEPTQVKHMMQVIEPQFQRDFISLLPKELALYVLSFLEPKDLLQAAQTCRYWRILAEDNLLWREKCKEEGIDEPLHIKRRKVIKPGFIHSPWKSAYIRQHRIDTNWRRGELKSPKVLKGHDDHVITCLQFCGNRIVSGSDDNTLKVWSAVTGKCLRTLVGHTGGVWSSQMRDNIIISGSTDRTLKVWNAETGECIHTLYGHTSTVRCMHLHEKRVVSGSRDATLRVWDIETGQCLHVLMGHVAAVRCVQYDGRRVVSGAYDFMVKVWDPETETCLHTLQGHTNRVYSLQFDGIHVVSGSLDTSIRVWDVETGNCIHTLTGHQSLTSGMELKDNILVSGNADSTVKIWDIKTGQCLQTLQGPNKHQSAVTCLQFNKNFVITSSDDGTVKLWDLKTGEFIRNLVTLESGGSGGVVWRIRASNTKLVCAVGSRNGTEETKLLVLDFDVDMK
TEAD-YAP block – TEAD-YAP interaction inhibition; HEK-TIYL cells, TEAD-Gal4/YAP UAS-luciferase luminescence; inhibition, % at 9.12 µM; actives 1.4% (n = 640,000); in the data active = inhibition above about 32%
MITF primary – inhibitors of human MITF; AlphaScreen MITF homodimerization, bead proximity signal; inhibition, % at 2.6 µM; actives 0.91% (n = 650,000); AID 1259374; in the data active = inhibition above about 50%
GPR151 ag – activators of human GPR151 | AID 1508602 | Q8TDV0 | actives 1% (n = 650,000) | activation, % at 11.2 µM | PathHunter beta-arrestin GPR151 cells, luminescence; in the data active = activation above about 4.9%
MITF inh conf – human MITF inhibition, confirmation. shares compounds with MITF primary. AlphaScreen MITF homodimerization, biotin/His-MITF beads. inhibition, % at 2.6 µM. actives 16% (n = 4,700). AID 1259372;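 active = inhibition above a cutoff derived from the DMSO control wells, cut at about 28% in these data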;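 note: inhibitors lower the bead chemiluminescence by keeping MITF from dimerizing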
AS interf DR – AlphaScreen optical interference, dose response counter-screen; actives 6% (n = 480); AlphaScreen optical interference counterscreen, cell-free; IC50, µM; shares compounds with MITF primary; call rule not given here
AS interf ctr – optically interferes with AlphaScreen signal; shares compounds with MITF primary; LysRS AlphaScreen counterscreen, signal interference, triplicate; inhibition, % at 2.6 µM; actives 7.6% (n = 4,700);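 active = inhibition above a cutoff derived from the DMSO control wells, cut at about 30% in these data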
Hits are given with their value; i = inactive; nt = not tested or not shown.

SMILES | FBW7 act | TEAD-YAP block | MITF primary | GPR151 ag | MITF inh conf | AS interf ctr | others
COc1ccc(CN2CCN(Cc3cccc(OC)c3OC)CC2)cc1Br | i | i | 75 | i | i | i
CN(CCc1ccccn1)Cc1cccc(F)c1 | i | i | 73.2 | i | i | i
COc1ccc(OC)c(CN2CCN(Cc3ccc(F)cc3)CC2)c1 | i | i | 83.3 | i | 37.3 | i | AS interf DR=i
C=CCc1ccccc1OCCCNCCOC | i | i | 59 | i | i | i
CCOC(=O)C1=C(C)NC2=C(C(=O)CCC2)C1c1ccc2c(c1)OCO2 (stereo not drawn) | i | i | i | i | nt | nt
O=C(NCCc1ccc(O)cc1)c1ccnc(-c2cccs2)c1 | i | i | 51.3 | i | 51.2 | i | AS interf DR=i
OC(CNCC(c1ccco1)N1CCCC1)COc1ccccc1 (stereo not drawn) | i | i | 54 | i | i | i
NC(=O)CSc1nnc(-c2cnccn2)o1 | i | i | i | i | nt | nt
CCCN1C(=N)/C(=C\c2ccc(C(=O)OC)cc2)C(=O)NC1=O | i | i | i | i | nt | nt
CCC(C)NCCOCCOc1ccc(Cl)c(Cl)c1 (stereo not drawn) | i | i | 66 | i | i | i
COCCCNCCCCOc1c(Cl)cc(C)cc1Br | i | i | 58 | i | i | i
CCN1CCN(S(=O)(=O)/C=C/c2ccccc2)CC1 | i | i | 74 | i | i | i
Cc1ccccc1NC(=O)CN1CCN(CC(=O)c2ccco2)CC1 | i | i | 59 | i | i | i
Cc1ccc(C(C)C)cc1OCCN1CCOCC1 | i | i | 51 | i | i | i
COc1ccc(CN2CCN(CC3CC=CCC3)CC2)cc1 (stereo not drawn) | i | i | 61 | i | i | i
CCCCC(CC)CNC(=O)C(=O)NC (stereo not drawn) | i | i | i | i | nt | nt
OCCN(Cc1ccccc1)Cc1cccc(F)c1 | i | i | 57 | i | i | i
Cc1nc2cc(NC(=O)Cc3ccc(F)cc3)ccc2s1 | i | i | i | i | nt | nt
CC(C)c1cccc(OCCCN2CCOCC2)c1 | i | i | 56 | i | i | i
CCC(=O)c1ccccc1OCCN1CCN(CC)CC1 | i | i | 68 | i | i | i
O=[N+]([O-])c1ccccc1N1CCN(S(=O)(=O)c2ccc(Cl)cc2)CC1 | i | i | i | i | nt | nt
COc1ccc(Nc2nc(-c3cccs3)cs2)c(OC)c1 | i | i | 71 | i | i | i
CCCCOc1ccccc1C1CC(=O)Nc2cc(C)c(C)cc21 (stereo not drawn) | i | i | i | i | nt | nt
COc1ccc(OC)c(CN2CCN(S(=O)(=O)c3ccc(F)cc3)CC2)c1 | i | i | 58.1 | i | i | i
COc1ccc(NC(=S)NC(=O)c2ccccc2F)cc1[N+](=O)[O-] | i | i | i | i | nt | nt
SMILES | FBW7 act | TEAD-YAP block | MITF primary | GPR151 ag | MITF inh conf | AS interf ctr | others
COc1ccccc1N1CCN(C2CCN(C3CCCCC3)CC2)CC1 | i | i | 69 | i | i | i
O=C(Nc1ccc(F)cc1F)C1CCCN(c2ncnc3c2nc2n3CCCCC2)C1 (stereo not drawn) | i | i | i | i | nt | nt
Cc1cc(NC(=O)c2ccc3c(c2)OCO3)no1 | i | i | i | i | nt | nt
CN1C(=O)c2ccccc2C(C(=O)NC2CCCCCC2)C1c1cccs1 (stereo not drawn) | i | i | i | i | nt | nt
N#Cc1ccc(CSCC(=O)NN=C2CCCC2)cc1 | i | i | 51 | i | i | i
O=C(Cn1ncc2c1-c1ccccc1OC2)Nc1nccs1 | i | i | i | i | nt | nt
Cc1ccc(C)c(Cn2c(C(=O)O)c(CNCc3ccco3)c3ccccc32)c1 | i | i | i | i | nt | nt
CCN(CC)S(=O)(=O)c1cc(C(=O)Nc2ccc(Br)cc2)ccc1F | i | i | i | i | nt | nt
CCC(C)NCCOCCOc1ccc(C)cc1OC (stereo not drawn) | i | i | 53.9 | i | i | i
O=C(CSc1nc(C2CC2)nc2ccccc12)Nc1nccs1 | i | i | i | i | nt | nt
NC(=O)c1ccccc1NC(=S)NC(=O)/C=C/c1ccco1 | i | 41 | 54 | i | 70 | i | AS interf DR=i
CCOC(=O)CN1C(=O)C(O)(CC(=O)c2ccccc2O)c2ccccc21 (stereo not drawn) | i | i | i | i | nt | nt
CCOC(=O)CNC(=O)c1nn(-c2ccccc2OC)c(=O)c2ccccc12 | i | i | i | i | nt | nt
COc1ccc(CCNCC(=O)Nc2ccccc2N2CCOCC2)cc1 | i | i | 60.1 | i | i | i
O=C1OC(/C=C/c2cccc(Cl)c2Cl)=NC/1=C\c1ccccc1Cl | i | i | i | i | nt | nt
O=C(Cc1ccc(Cl)cc1)Nc1ccc2oc(-c3ccccc3F)nc2c1 | i | i | i | i | nt | nt
COC(=O)c1ccc(=O)c2nc3/c(=C/O)c(O)cc(=O)c3[nH]c12 | i | i | 76.8 | i | 85.6 | i
OCCN(Cc1ccccc1)Cc1ccccc1F | i | i | 61 | i | i | i
COc1cc(Nc2nc(SCC(=O)c3ccc(Br)cc3)nc3ccccc23)cc(OC)c1 | i | i | i | i | nt | nt
